This is an account of results in PubChem BioAssay.

The viability is a read-out of living cells in per cent, often relative to untreated cells. What is called inhibition is the drop in the measured response relative to a control, in per cent.

Several values for one entry are separate records, joined by “and”; a condition that tells them apart may be missing. Equal values may be shown once. Activity calls are given as the source filed them.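 Rule for the calls, unless noted: active = mean z-score across replicates of 1.96 or higher in either the MELAS or the Rieske mutant cell line; inactive = the rest.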

Assay [1] is described as follows: compounds altering viability of human ES cells (AID 493140; call rule not given here;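 note: cells exposed to compounds for four days before counting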). The conditions noted are these: human embryonic stem cell survival screen; stronger effect = higher value.
Assay [2] can be described thus: stimulators of insulin release from INS-1E, primary screen, cell-based, 5 mM glucose, NPC library (AID 1117329;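 active = compound raises insulin release from rat beta cells at 5 mM glucose, no numeric limit stated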). The conditions noted are these: rat INS-1E insulin secretion, at 10 µM, stronger effect = higher value.
Assay [3] in a line: growth inhibition of GSK3B-pretreated HCT116 cells – cell-based, CellTiter-Glo, 0.2 to 20 µM (AID 1117336;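 active = compounds lowering colon cancer cell viability after pretreatment blocking the GSK3B kinase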). As to conditions: HCT116 viability after GSK3B inhibitor, at 20 µM, stronger effect = higher value. A general note: Cellular ATP, detected with luciferase, serves as a proxy for viable cell number.
Assay [4] can be described thus: inhibition of endothelial tube formation, primary screen, imaging, VEGF stimulated, CD31 staining, tube area, NPC library (AID 1117340;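 active = compound that reduces growth-factor-driven endothelial tube area in a mixed cell culture, no cutoff stated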). As to conditions: VEGF-stimulated ADSC/ECFC co-culture, at 10 µM, stronger effect = higher value.
Assay [5] in a line: GLP1 release stimulators, primary, NCI-H716, NPC library (AID 1117341;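 active = compound raises GLP1 secretion from the human gut endocrine cells, with no numeric limit stated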). As to conditions: NCI-H716 cells, at 10 µM, stronger effect = higher value.
The nature of assay [6]: HCT116 colon cancer cell growth inhibition, primary screen, CellTiter-Glo luminescence, NPC library (AID 1117342;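 active = compounds that lower survival of HCT116 colon cancer cells in the luminescence readout, no numeric limit stated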). As to conditions: at 20 µM (top of the series).
A short description of assay [7]: reduced SW480 viability measured with CellTiter-Glo, NPC library, primary (AID 1117343;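 active = compounds that lower viability of the colon cancer cells in the luminescence readout, with no numeric limit stated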). As to conditions: CellTiter-Glo luminescence; at 20 µM (top of the series) unless noted.
Assay [8] is described as follows: NPC library primary testing for decreased DLD-1 cell viability via CellTiter-Glo (AID 1117346;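 active = compounds that lower survival of DLD-1 colon cancer cells in the luminescence readout, no cutoff given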). The conditions noted are these: DLD-1 viability, CellTiter-Glo luminescence; at 20 µM (top of the series).
A short description of assay [9]: modulation of C. elegans fzo-1 (AID 1259413; call rule not given here;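 note: fzo-1 mutant C. elegans worms in liquid wells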). As to conditions: C. elegans fzo-1 modulator screen, mean read-out; stronger effect = higher value.
Assay [10] can be described thus: EMT-state selective cytotoxicity in co-culture – imaging, PC-3E GFP, TEM4-18 mCherry, primary screen (AID 1345086;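 active = compounds killing one labelled cell type while sparing the other, by normalised counts and ratio limits, not self-fluorescent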;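 for all read-outs here: cells exposed to compound for 72 h before imaging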;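 for red/green cell ratio (normalised): normalised mesenchymal count divided by normalised epithelial count so high means epithelial killing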). As to conditions: PC-3E GFP / TEM4-18 mCherry co-culture, imaging cell counts, at 1 µM; for red/green cell ratio (normalised): actives lie on both sides, counts scaled to control wells, 1 = unselective.
The nature of assay [11]: MELAS cybrid and Rieske KO viability enhancers – cell-based, MELAS cybrids, Rieske KO mouse fibroblasts, CellTiter-Glo, primary screen (AID 1508586).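 Note: z relative to plate mean and SD of compound and empty wells.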 As to conditions: low glucose.
Assay [12] addresses NAD(+) hydrolase SARM1 (Homo sapiens) (UniProt Q6SZW1). The assay can be described thus: blocking NAD cleavage by SARM1 SAM-TIR – cell lysate, NAD-Glo luminescence (AID 1508614;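 active = compound whose remaining NAD level is above about 45 nM, limit read from the data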;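 note: higher remaining NAD means stronger inhibition of SARM1 NADase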). The conditions noted are these: SAM-TIR HEK293T lysate NADase, at 1 µM, stronger effect = higher value.
Assay [13] concerns the target Mitogen-activated protein kinase 7 (Homo sapiens) (UniProt Q13164). In words: Gal4-ERK5 driven luciferase induction – cell-based, HTS, primary screen (AID 1508626;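 active = luciferase signal above three times the same-plate solvent-only control wells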;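 note: luciferase driven by Gal4-ERK5 fusion binding five Gal4 sites before minimal TATA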). As to conditions: HeLa Gal4-ERK5 transactivation, 18 h, at 5 µM, stronger effect = higher value.
Assay [14] is described as follows: galactose survival enhancers in mitochondrial complex I cybrids – cell-based, galactose medium, ATP luminescence, primary screen (AID 1645843;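 active = z-score of at least 1.8 in each of two replicates, scored against plate mean and spread of sample wells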;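 note: positive z means more ATP and so rescue of galactose-driven cybrid death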). As to conditions: complex I mutant cybrid cells, 72 h, stronger effect = higher value.
Assay [15] is described as follows: P. berghei load reduction in hepatocytes – cell-based, HepG2, luciferase luminescence, HepG2 viability, primary screen (AID 624349; in the data active = parasite load remaining mostly below about 12%, no sharp cut-off; inactive = mostly above about 10%;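 note: 100% = mean of DMSO negative control wells on the same plate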). The conditions noted are these: P. berghei liver stage in HepG2, luciferase luminescence, concentration not given here; parasite load remaining: stronger effect = lower value; viability: measured here: HepG2 viability without parasites.
Assay [16] is described as follows: viability loss with induced miR-34 in A549 – imaging, A549 dox-inducible miR-34, nuclei and caspase counts, primary screen (AID 1347080;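 active = compounds whose cell count with miR-34 switched on is under 0.7 times the count with it off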). The conditions noted are these: A549 miR-34 inducible, Hoechst nuclei count, 48 h.
The target in assay [17] is 6-phosphogluconate dehydrogenase, decarboxylating (Homo sapiens) (UniProt P52209). In words: inhibition of human phosphogluconate dehydrogenase – biochemical, recombinant enzyme, NADPH absorbance, primary screen (AID 1159550;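 active = at least 20% inhibition of 6-phosphogluconate dehydrogenase activity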). As to conditions: recombinant 6PGD, NADPH absorbance 341 nm; at 10 µM; stronger effect = higher value.
Sequence of 6-phosphogluconate dehydrogenase, decarboxylating (Homo sapiens) (P52209 whole entry, looked up): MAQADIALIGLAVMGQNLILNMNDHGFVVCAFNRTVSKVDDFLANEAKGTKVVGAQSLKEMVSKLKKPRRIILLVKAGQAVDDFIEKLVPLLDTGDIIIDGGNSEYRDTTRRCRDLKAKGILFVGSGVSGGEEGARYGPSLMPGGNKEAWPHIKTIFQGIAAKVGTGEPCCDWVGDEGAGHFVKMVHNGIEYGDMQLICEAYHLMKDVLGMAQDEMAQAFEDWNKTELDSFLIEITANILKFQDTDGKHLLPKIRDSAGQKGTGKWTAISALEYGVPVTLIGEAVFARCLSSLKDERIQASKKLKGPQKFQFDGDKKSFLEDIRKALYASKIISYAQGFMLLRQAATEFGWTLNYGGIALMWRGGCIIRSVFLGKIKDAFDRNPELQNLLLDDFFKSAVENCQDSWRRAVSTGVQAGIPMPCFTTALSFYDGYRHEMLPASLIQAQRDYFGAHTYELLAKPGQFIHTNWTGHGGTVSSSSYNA
[18] abbreviates: measured here: epithelial PC-3E GFP cell survival.
Where [19] appears, read: measured here: mesenchymal TEM4-18 mCherry cell survival.
Setting [20] is: MELAS cybrid survival, CellTiter-Glo 48 h, stronger effect = higher value.
Where [21] appears, read: Rieske KO mouse fibroblast survival, CellTiter-Glo 72 h.
The mark [22] stands for this setting: stronger effect = lower value, cell number ratio, induced over uninduced.
Where [23] appears, read: measured here: relative caspase fold change +Dox/-Dox.
Setting [24] is: measured here: total cells with miR-34 induction, stronger effect = lower value.
Setting [25] is: measured here: total cells without miR-34 induction.

Sequence of Mitogen-activated protein kinase 7 (Homo sapiens) (Q13164 whole entry, looked up, the tested form may be a part): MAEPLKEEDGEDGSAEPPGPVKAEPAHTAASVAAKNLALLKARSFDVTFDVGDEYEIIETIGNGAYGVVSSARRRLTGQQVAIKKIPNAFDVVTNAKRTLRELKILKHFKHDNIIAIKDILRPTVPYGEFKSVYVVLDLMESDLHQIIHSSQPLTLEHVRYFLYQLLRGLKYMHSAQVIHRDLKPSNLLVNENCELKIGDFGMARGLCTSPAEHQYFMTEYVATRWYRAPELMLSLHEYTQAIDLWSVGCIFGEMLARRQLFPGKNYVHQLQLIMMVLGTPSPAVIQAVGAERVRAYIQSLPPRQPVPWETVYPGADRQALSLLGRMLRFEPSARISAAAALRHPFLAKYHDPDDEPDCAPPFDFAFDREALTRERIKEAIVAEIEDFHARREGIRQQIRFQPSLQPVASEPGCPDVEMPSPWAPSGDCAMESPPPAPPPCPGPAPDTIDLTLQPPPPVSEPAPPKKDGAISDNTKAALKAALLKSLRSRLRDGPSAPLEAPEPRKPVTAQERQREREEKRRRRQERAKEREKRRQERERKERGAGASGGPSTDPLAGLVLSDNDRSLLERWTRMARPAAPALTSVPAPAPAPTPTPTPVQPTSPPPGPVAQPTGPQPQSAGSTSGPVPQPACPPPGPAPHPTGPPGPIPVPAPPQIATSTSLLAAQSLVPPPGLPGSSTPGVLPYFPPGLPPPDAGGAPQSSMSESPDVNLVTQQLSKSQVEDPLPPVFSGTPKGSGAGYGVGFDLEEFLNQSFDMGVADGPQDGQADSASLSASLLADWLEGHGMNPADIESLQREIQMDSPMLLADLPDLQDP
Sequence of NAD(+) hydrolase SARM1 (Homo sapiens) (Q6SZW1 whole entry, looked up, the tested form may be a part): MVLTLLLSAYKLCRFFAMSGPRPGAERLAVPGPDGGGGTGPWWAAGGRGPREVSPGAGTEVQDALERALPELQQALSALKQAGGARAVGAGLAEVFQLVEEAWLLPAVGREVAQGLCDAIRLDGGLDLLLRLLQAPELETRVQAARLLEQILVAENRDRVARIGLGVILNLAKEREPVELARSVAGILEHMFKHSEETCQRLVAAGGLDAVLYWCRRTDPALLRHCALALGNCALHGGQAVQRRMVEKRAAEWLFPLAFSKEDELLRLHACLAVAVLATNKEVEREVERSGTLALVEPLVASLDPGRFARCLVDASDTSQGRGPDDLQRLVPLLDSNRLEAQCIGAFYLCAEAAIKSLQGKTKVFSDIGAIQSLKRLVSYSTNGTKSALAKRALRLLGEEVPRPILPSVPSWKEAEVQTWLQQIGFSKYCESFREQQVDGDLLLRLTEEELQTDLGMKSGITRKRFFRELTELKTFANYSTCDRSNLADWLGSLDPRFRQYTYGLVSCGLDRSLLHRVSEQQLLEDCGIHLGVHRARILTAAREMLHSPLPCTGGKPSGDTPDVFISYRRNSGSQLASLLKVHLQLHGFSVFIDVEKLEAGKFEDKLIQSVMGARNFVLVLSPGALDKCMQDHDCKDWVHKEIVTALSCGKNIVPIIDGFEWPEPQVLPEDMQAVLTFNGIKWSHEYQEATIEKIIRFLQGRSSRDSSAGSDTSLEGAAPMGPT

On to `Clc1ccccc1CN1CCc2sccc2C1`, for which, in assay [1], the survival is 17.8 (inactive). In addition, the insulin secretion stimulation in assay [2] was -2.1% (inactive). Moreover, in assay [3], the viability decrease is 13.8% (inactive). The tube area decrease in assay [4] was 5.4% (inactive). For the same compound, the GLP1 secretion stimulation in assay [5] is -2.6% (inactive). Moreover, the inhibition of viability in [6] is 3.9% (inactive). In addition, the viability decrease (inhibition) in assay [7] was 70.5% (active); in assay [8] it was 32.4% (inactive). In addition, the mean signal in assay [9] is 271 (inactive). In assay [10], the red/green cell ratio (normalised) was 0.9 (inactive). The values for the normalised cell number in assay [10] (setting [18]) and in assay [10] (setting [19]) were 1.03 and 0.94, respectively. For the same compound, the z-score in [11] (setting [20]) is 0.708 (inactive) and -0.623 (inactive); in [11] (setting [21]), 0.315 and 0.0692; in assay [14], -1.11 (inactive) and 0.17 (inactive). The remaining NAD in assay [12] is 10 nM (inactive). The luciferase signal in assay [13] is 52 AU (inactive).
`CS(=O)(=O)c1ccc([C@@H](O)[C@@H](CF)NC(=O)C(Cl)Cl)cc1`: the survival in assay [1] was 1.92 (inactive). In assay [15], the parasite load remaining is 110% (inactive) and 27.9% (inactive). Also, the viability in assay [15] is 101% and 68.5%. The insulin secretion stimulation in assay [2] is 1.8% (inactive). In addition, in [3], the viability decrease is -7.1% (inactive). Also, the tube area decrease in assay [4] is 10.2% (inactive). The GLP1 secretion stimulation in [5] is 0.9% (inactive). Besides, the inhibition of viability in assay [6] is 14.2% (inactive). In addition, the viability decrease (inhibition) in assay [7] is 17.1% (inactive); in [8], 13.6% (inactive). Further, the fold change is 0.925 (inactive) and 0.937 (inactive) in [16] (setting [22]); 0.927 and 1.15 in assay [16] (setting [23]). Moreover, the cell count in [16] (setting [24]) was 8300 and 9020; in [16] (setting [25]), 8980 and 9620. Further, the z-score was -0.214 (inactive) and 0.287 (inactive) in [11] (setting [20]); -1.14 and -0.231 in assay [11] (setting [21]); -1.65 (inactive) in assay [14]. Besides, the remaining NAD in assay [12] was 10 nM (inactive). The luciferase signal in assay [13] is 136 AU (inactive).
On to `CS(C)(=O)=O`, for which the inhibition in assay [17] is 0.728% (inactive).
Consider `O=C(O)c1cn(C2CC2)c2cc(N3CCNCC3)c(F)cc2c1=O`, for which, in assay [1], the survival was 20.5 (inactive). Also, the insulin secretion stimulation in assay [2] was -0.6% (inactive). Further, the viability decrease in [3] is -4.5% (inactive). Also, the tube area decrease in assay [4] is -29.4% (inactive). Further, in assay [5], the GLP1 secretion stimulation is 1.9% (inactive). In addition, in assay [6], the inhibition of viability is 8.6% (inactive). The viability decrease (inhibition) was 12.3% (inactive) in assay [7] and -5% (inactive) in [8]. Moreover, the inhibition in [17] is -0.391% (inactive). The red/green cell ratio (normalised) in assay [10] was 1.14 (inactive) and 1.04 (inactive). Also, the normalised cell number in assay [10] (setting [18]) is 1.04 and 1.24; in [10] (setting [19]), 1.18 and 1.28. Besides, the fold change was 0.89 (inactive) and 0.772 (inactive) and 0.838 (inactive) in assay [16] (setting [22]); 1.27 and 3.9 and 0.85 in assay [16] (setting [23]). For the same compound, the cell count in assay [16] (setting [24]) was 9200 and 10000 and 9070; in [16] (setting [25]), 10300 and 13000 and 10800. Besides, the z-score in assay [11] (setting [20]) was -0.333 (inactive) and -0.308 (inactive); in assay [11] (setting [21]) it was -3.38 and -1.41; in [14] it was 0.01 (inactive). The remaining NAD in [12] is 10 nM (inactive). The luciferase signal in [13] is 76 AU (inactive).
Regarding `COc1ccc2c(=O)ccoc2c1`, the inhibition in [17] was -1.53% (inactive).
`CC(C)c1c(C(=O)Nc2ccccc2)c(-c2ccccc2)c(-c2ccc(F)cc2)n1CC[C@@H](O)C[C@@H](O)CC(=O)O`: the insulin secretion stimulation in [2] is 3.7% (inactive). In addition, the viability decrease in assay [3] was 95.5% (active). Further, in assay [4], the tube area decrease is 67.8% (active). Moreover, the GLP1 secretion stimulation in assay [5] was 5.8% (inactive). Further, the inhibition of viability in [6] was 81.6% (active). Besides, the viability decrease (inhibition) in [7] is 96.3% (active); in assay [8] it was 68.1% (active). Further, the inhibition in [17] is 17.2% (inactive). Also, the fold change in assay [16] (setting [22]) was 1.27 (inactive); in assay [16] (setting [23]), 1.55. In addition, the values for the cell count in assay [16] (setting [24]) and in assay [16] (setting [25]) were 5410 and 4270, respectively. Also, the z-score in assay [11] (setting [20]) is -2.11 (inactive); in assay [11] (setting [21]), -0.779; in assay [14], -0.8 (inactive). Besides, the remaining NAD in assay [12] is 10 nM (inactive). The luciferase signal in assay [13] was 28 AU (inactive).
